Experimental data as given in the supplement of paper PMC12282887.
± gives the standard deviation of the averaged measurements.

Columns and labels:
Experiment in all cases: promoter activity interaction Z-score (Lux/OD deviation from empty-vector control); higher = stronger promoter induction by the compound
[1] = test system: E. coli BW25113 acrABp lux reporter
In short: (§1)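 E. coli BW25113 (wild type or marA, soxS or rob deletion) carrying low-copy luxCDABE promoter reporters grew in 40 µl LB Lennox in 384-well plates at 37°C. Each compound was tested at four 1:2 dilutions in biological duplicates. OD600 and luminescence were read every 30 min for 12 h. Areas were taken over 0–8 h (wild type) or 1–9 h (mutants), and wells below 10% of median growth area were removed. The score is the Z-transformed residual of growth-normalised luminescence fitted against the empty-vector control.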

[2] = test system: E. coli BW25113 micFp lux reporter
In short: as §1

[3] = test system: E. coli BW25113 ompFp lux reporter
In short: as §1

[4] = test system: E. coli BW25113 robp lux reporter
In short: as §1

[5] = test system: E. coli BW25113 soxSp lux reporter
In short: as §1

[6] = test system: E. coli BW25113 tolCp lux reporter
In short: as §1

[7] = 6.9 µg/ml, genetic background: wild type
[8] = 6.9 µg/ml, genetic background: ΔmarA
[9] = 6.9 µg/ml, genetic background: Δrob
[10] = 6.9 µg/ml, genetic background: ΔsoxS
[11] = 13.8 µg/ml, genetic background: wild type
[12] = 13.8 µg/ml, genetic background: ΔmarA
[13] = 13.8 µg/ml, genetic background: Δrob
[14] = 13.8 µg/ml, genetic background: ΔsoxS
[15] = 27.5 µg/ml, genetic background: wild type
[16] = 27.5 µg/ml, genetic background: ΔmarA
[17] = 27.5 µg/ml, genetic background: Δrob
[18] = 27.5 µg/ml, genetic background: ΔsoxS
[19] = 55 µg/ml, genetic background: wild type
[20] = 55 µg/ml, genetic background: ΔmarA
[21] = 55 µg/ml, genetic background: Δrob
[22] = 55 µg/ml, genetic background: ΔsoxS

CCCC(=O)O [Butyrate]
promoter activity interaction Z-score [1, 7]: -0.186 ± 0.091
promoter activity interaction Z-score [1, 8]: -0.105 ± 0.089
promoter activity interaction Z-score [1, 9]: -0.0421 ± 0.058
promoter activity interaction Z-score [1, 10]: 0.455 ± 0.31
promoter activity interaction Z-score [1, 11]: 0.0203 ± 0.11
promoter activity interaction Z-score [1, 12]: 0.0848 ± 0.57
promoter activity interaction Z-score [1, 13]: 0.344 ± 0.08
promoter activity interaction Z-score [1, 14]: -0.00445 ± 0.01
promoter activity interaction Z-score [1, 15]: -0.32 ± 0.15
promoter activity interaction Z-score [1, 16]: 0.724 ± 0.18
promoter activity interaction Z-score [1, 17]: -0.04 ± 0.27
promoter activity interaction Z-score [1, 18]: 0.471 ± 0.41
promoter activity interaction Z-score [1, 19]: 0.0224 ± 0.013
promoter activity interaction Z-score [1, 20]: 0.369 ± 0.73
promoter activity interaction Z-score [1, 21]: 0.3 ± 0.086
promoter activity interaction Z-score [1, 22]: 0.561 ± 1.1
promoter activity interaction Z-score [2, 7]: -0.053 ± 0.54
promoter activity interaction Z-score [2, 8]: -0.02 ± 0.084
promoter activity interaction Z-score [2, 9]: 0.0084 ± 0.082
promoter activity interaction Z-score [2, 10]: -0.0289 ± 0.27
promoter activity interaction Z-score [2, 11]: 0.0525 ± 0.25
promoter activity interaction Z-score [2, 12]: 0.104 ± 0.01
promoter activity interaction Z-score [2, 13]: -0.131 ± 0.024
promoter activity interaction Z-score [2, 14]: 0.104 ± 0.51
promoter activity interaction Z-score [2, 15]: -0.317 ± 0.084
promoter activity interaction Z-score [2, 16]: 0.0463 ± 0.13
promoter activity interaction Z-score [2, 17]: -0.0949 ± 0.063
promoter activity interaction Z-score [2, 18]: 0.336 ± 0.088
promoter activity interaction Z-score [2, 19]: -0.235 ± 0.24
promoter activity interaction Z-score [2, 20]: -0.118 ± 0.0028
promoter activity interaction Z-score [2, 21]: -0.0628 ± 0.18
promoter activity interaction Z-score [2, 22]: -0.082 ± 0.078
promoter activity interaction Z-score [3, 7]: -0.311 ± 0.047
promoter activity interaction Z-score [3, 8]: -0.076 ± 0.29
promoter activity interaction Z-score [3, 9]: 0.0244 ± 0.24
promoter activity interaction Z-score [3, 10]: -0.0786 ± 0.12
promoter activity interaction Z-score [3, 11]: -0.231 ± 0.022
promoter activity interaction Z-score [3, 12]: 0.259 ± 0.068
promoter activity interaction Z-score [3, 13]: 0.303 ± 0.041
promoter activity interaction Z-score [3, 14]: 0.34 ± 0.31
promoter activity interaction Z-score [3, 15]: -0.53 ± 0.22
promoter activity interaction Z-score [3, 16]: -0.0799 ± 0.19
promoter activity interaction Z-score [3, 17]: 0.0179 ± 0.31
promoter activity interaction Z-score [3, 18]: 0.623 ± 0.35
promoter activity interaction Z-score [3, 19]: 0.0627 ± 0.12
promoter activity interaction Z-score [3, 20]: 0.515 ± 0.0087
promoter activity interaction Z-score [3, 21]: 0.664 ± 0.45
promoter activity interaction Z-score [3, 22]: 0.842 ± 0.3
promoter activity interaction Z-score [4, 7]: 0.406 ± 0.012
promoter activity interaction Z-score [4, 8]: -0.648 ± 0.21
promoter activity interaction Z-score [4, 9]: 0.484 ± 0.27
promoter activity interaction Z-score [4, 10]: 0.116 ± 0.23
promoter activity interaction Z-score [4, 11]: 0.00618 ± 0.49
promoter activity interaction Z-score [4, 12]: 0.268 ± 0.098
promoter activity interaction Z-score [4, 13]: 0.377 ± 0.92
promoter activity interaction Z-score [4, 14]: 0.84 ± 0.41
promoter activity interaction Z-score [4, 15]: -0.708 ± 0.16
promoter activity interaction Z-score [4, 16]: -0.0714 ± 0.84
promoter activity interaction Z-score [4, 17]: -0.162 ± 0.23
promoter activity interaction Z-score [4, 18]: 0.234 ± 0.13
promoter activity interaction Z-score [4, 19]: 0.0368 ± 0.57
promoter activity interaction Z-score [4, 20]: -0.0155 ± 0.33
promoter activity interaction Z-score [4, 21]: 0.391 ± 0.82
promoter activity interaction Z-score [4, 22]: 0.993 ± 0.59
promoter activity interaction Z-score [5, 7]: 0.0135 ± 0.086
promoter activity interaction Z-score [5, 8]: 0.215 ± 0.14
promoter activity interaction Z-score [5, 9]: 0.301 ± 0.047
promoter activity interaction Z-score [5, 10]: 0.31 ± 0.33
promoter activity interaction Z-score [5, 11]: 0.0512 ± 0.26
promoter activity interaction Z-score [5, 12]: 0.372 ± 0.21
promoter activity interaction Z-score [5, 13]: 0.172 ± 0.11
promoter activity interaction Z-score [5, 14]: 0.159 ± 0.19
promoter activity interaction Z-score [5, 15]: 0.00814 ± 0.044
promoter activity interaction Z-score [5, 16]: 0.223 ± 0.09
promoter activity interaction Z-score [5, 17]: 0.122 ± 0.097
promoter activity interaction Z-score [5, 18]: 0.33 ± 0.46
promoter activity interaction Z-score [5, 19]: -0.104 ± 0.11
promoter activity interaction Z-score [5, 20]: 0.322 ± 0.006
promoter activity interaction Z-score [5, 21]: 0.0248 ± 0.034
promoter activity interaction Z-score [5, 22]: 0.334 ± 0.73
promoter activity interaction Z-score [6, 7]: -0.319 ± 1.1
promoter activity interaction Z-score [6, 8]: -0.0114 ± 0.66
promoter activity interaction Z-score [6, 9]: -0.444 ± 0.1
promoter activity interaction Z-score [6, 10]: -0.376 ± 0.46
promoter activity interaction Z-score [6, 11]: -0.518 ± 0.94
promoter activity interaction Z-score [6, 12]: -0.427 ± 0.69
promoter activity interaction Z-score [6, 13]: 0.207 ± 1
promoter activity interaction Z-score [6, 14]: 0.311 ± 0.35
promoter activity interaction Z-score [6, 15]: -1.01 ± 0.066
promoter activity interaction Z-score [6, 16]: 0.539 ± 0.083
promoter activity interaction Z-score [6, 17]: 0.18 ± 0.021
promoter activity interaction Z-score [6, 18]: 0.0693 ± 0.34
promoter activity interaction Z-score [6, 19]: 0.0415 ± 0.077
promoter activity interaction Z-score [6, 20]: 0.218 ± 0.98
promoter activity interaction Z-score [6, 21]: -0.252 ± 0.71
promoter activity interaction Z-score [6, 22]: 0.709 ± 0.36
